Reference: PubChem BioAssay (Tox21)
Records with an inconclusive call do not appear. Activity calls are given as the source filed them. Unless noted, calls follow the shape of the dose curve; as a rule, active = well fitted curve in the direction sought with a large enough effect in the repeat runs; inconclusive = weak or mixed curves; inactive = no such curve, though single readings can be large; an effect the other way counts as inactive or inconclusive.

Experiments:
[1] = qHTS assay to identify small molecule agonists of the estrogen receptor beta (ER-beta) signaling pathway - cell viability counter screen (AID 1259380); also: nearly all actives have a fitted effect of over 30% in size
Method in brief: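 Compounds dissolved in DMSO were pin-transferred onto ER-beta-UAS-bla HEK293T cells that had settled 6 hr, and exposure ran 16 hr at 37C. Following the reporter read, CellTiter-Glo luminescence after 30 min at room temperature indicated cytotoxicity.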

[2] = qHTS assay to identify small molecule antagonists of the estrogen receptor beta (ER-beta) signaling pathway - cell viability counter screen (AID 1259382);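 also: HEK293T cells carrying ER-beta-UAS-bla reporter stimulated with estradiol; series mostly up to about 92 µM; nearly all actives have a fitted effect of over 55% in size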
Method in brief: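 CellTiter-Glo ATP luminescence measured after the LiveBLAzer read in the same wells; ER-beta-UAS-bla HEK293T cells, 16 hr compound treatment with 1nM 17-beta-estradiol agonist at 37C, 5% CO2.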

[3] = molecular target: Estrogen receptor (Homo sapiens) (UniProt P03372); experiment: qHTS assay to identify small molecule agonists of the estrogen receptor alpha (ER-alpha) signaling pathway in the presence of an antagonist (AID 1259383; calls by dose curve; also: top concentration of the series differs between compounds; nearly all actives have a fitted effect of over 15% in size)
Method in brief: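 Luminescent ERE-luciferase reporter, VM7Luc4E2 cells (endogenous ER-alpha); 10.0nM ICI-182,780 final; 15-point compound titration; 22hr at 37C; ONE-Glo, 30min RT.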

[4] = qHTS assay to identify small molecule agonists or antagonists of the thyroid stimulating hormone receptor (TSHR) signaling pathway - wild type cell line counter screen (AID 1259384; calls by dose curve)
Method in brief: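 Counter screen in untransfected Hek293: compounds (15-point titration, triplicate) plus phosphodiesterase inhibitor Ro20-1724 added after 18 h plating; 30 min RT. Intracellular cAMP via competitive d2/cryptate immunoassay, 1 h incubation.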

[5] = qHTS assay to identify small molecule agonists of the estrogen receptor alpha (ER-alpha) signaling pathway in the presence of an antagonist - cell viability counter screen (AID 1259386);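 also: series mostly up to about 92 µM; cells exposed to compounds for 22 h at 37 °C before the viability read; nearly all actives have a fitted effect of over 30% in size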
Method in brief: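 Using estrogen-depleted VM7Luc4E2 cells, the 15-concentration compound series was applied together with 10.0nM ICI-182,780 and incubated 22hr at 37C/5% CO2. Cell viability was then scored by CellTiter-Fluor.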

[6] = molecular target: Progesterone receptor (Homo sapiens) (UniProt P06401); experiment: qHTS assay to identify small molecule agonists of the progesterone receptor (PR) signaling pathway (AID 1346784; calls by dose curve; also: nearly all actives have a fitted effect of over 30% in size)
Method in brief: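 Beta-lactamase reporter read-out: after 16 hr compound treatment at 37C and a further 2 hr at room temperature with LiveBLAzer B/G FRET substrate, fluorescence was measured in PR-UAS-bla HEK 293T cells grown in 2% charcoal-stripped serum.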

[7] = molecular target: Progesterone receptor (Homo sapiens) (UniProt P06401); experiment: qHTS assay to identify small molecule antagonists of the progesterone receptor (PR) signaling pathway (AID 1346795; active = well fitted inhibition curve with a large enough effect in the signal ratio in the repeat runs, not every such curve was filed as active; the % refers to the signal ratio)
Method in brief: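 Read-out is fluorescence from the LiveBLAzer B/G FRET substrate, cleaved by a UAS-controlled beta-lactamase in PR-UAS-bla HEK293T cells after 16 hr exposure to compound plus 1 nM promegestone (final), followed by 2 hr at room temperature.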

[8] = qHTS assay to identify small molecule antagonists of the progesterone receptor (PR) signaling pathway - cell viability counter screen (AID 1346798);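 also: HEK293T PR-UAS-bla cells stimulated with the agonist R5020; series mostly up to about 92 µM; nearly all actives have a fitted effect of over 50% in size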
Method in brief: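 HEK293T PR-UAS-bla, 2% charcoal-stripped FBS; 4 hr pre-plate; cpd + R5020, 16 h 37C; LiveBLAzer read first; then CellTiter-Glo 30 min RT, luminescence.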

[9] = qHTS assay to identify small molecule agonists of the progesterone receptor (PR) signaling pathway - cell viability counter screen (AID 1346799; calls by dose curve; also: nearly all actives have a fitted effect of over 45% in size)
Method in brief: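 Luminescence from CellTiter-Glo, added after the beta-lactamase FRET read in the same wells, gave cytotoxicity in PR-UAS-bla HEK293T cells treated with compounds for 16 hr at 37C.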

[10] = qHTS assay to identify small molecule agonists of the TGF-beta/Smad signaling pathway - cell viability counter screen (AID 1346829); also: top concentration of the series differs between compounds; nearly all actives have a fitted effect of over 45% in size
Method in brief: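 Same-well cytotoxicity: CellTiter-Glo added after the 2 hr room-temperature beta-lactamase substrate step, luminescence measured 30 min later; cells had 5 hr of compound at 37 C.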

[11] = qHTS assay to identify small molecule agonists of the TGF-beta/Smad signaling pathway (AID 1346859; active = well fitted activation curve with a large enough effect in the signal ratio in the repeat runs, not every such curve was filed as active; the % refers to the signal ratio; also: series mostly up to about 77 µM)
Method in brief: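 SBE-bla HEK 293T, 4,000 cells/well, plated o/n; cpd in DMSO, 5 hr, 37 C/5% CO2; B/G FRET substrate 2 hr RT; ex 405, em 460/530 nm.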

[12] = Human pregnane X receptor (PXR) small molecule agonists, qHTS cell viability counter screen (AID 1346977); also: nearly all actives have a fitted effect of over 50% in size
Method in brief: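 PXR-Luc HepG2, 2,000 cells/well, 5% charcoal-stripped FBS; 5hr settle; cpd 24hr, 37C/5% CO2; CellTiter-Fluor at 23hr, read 1hr later (fluorescence).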

[13] = Caspase-3/7 induction in HepG2 cells by small molecules, qHTS assay (AID 1346978); also: nearly all actives have a fitted effect of over 15% in size
Method in brief: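 Caspase-3/7 induction was measured by Caspase-Glo 3/7 luminescence (30 min, room temperature) after a 17 hr compound exposure of wild-type HepG2 cells seeded at 2,000 per well and pre-incubated 5 hr.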

[14] = Caspase-3/7 induction in CHO-K1 cells by small molecules, qHTS cell viability counter screen (AID 1346979); also: nearly all actives have a fitted effect of over 35% in size
Method in brief: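 Cells (CHO-K1, wild type) are plated at 1,500 per well and incubated 5hr. Test compounds in DMSO are then pinned in, followed by 16hr at 37C and 5% CO2. Viability is read by CellTiter-Fluor fluorescence after 1hr.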

[15] = Caspase-3/7 induction in CHO-K1 cells by small molecules, qHTS assay (AID 1346980); also: nearly all actives have a fitted effect of over 15% in size
Method in brief: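 Luminescent Caspase-Glo 3/7 read (30min, room temperature) quantified apoptosis induction. Cells were wild-type CHO-K1, treated with compound for 17hr at 37 C and 5% CO2.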

[16] = qHTS assay to identify small molecule antagonists of the TGF-beta/Smad signaling pathway - cell viability counter screen (AID 1346824); also: nearly all actives have a fitted effect of over 50% in size
Method in brief: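 Cytotoxicity counter-screen run in the same wells as the beta-lactamase Smad reporter read: CellTiter-Glo luminescence after 30 min at room temperature. HEK 293T SBE-bla cells had 5 hr compound exposure at 37 C with TGF-beta1 (0.25 ng/mL stock).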

[17] = molecular target: Thyrotropin-releasing hormone receptor (Homo sapiens) (UniProt P34981); experiment: qHTS assay to identify small molecule antagonists of the thyrotropin-releasing hormone receptor (TRHR) signaling pathway (AID 1346877; active = well fitted inhibition curve with a large enough effect in the repeat runs, not every such curve was filed as active; also: series mostly up to about 51 µM)
Method in brief: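 Calcium signal in dye-loaded TRHR/HEK293 cells; compounds added 5 min before TRH (1 nM final); fluorescence monitored 3 min at 1 s steps.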

[18] = molecular target: Thyrotropin-releasing hormone receptor (Homo sapiens) (UniProt P34981); experiment: qHTS assay to identify small molecule agonists of the thyrotropin-releasing hormone receptor (TRHR) signaling pathway (AID 1346891; calls by dose curve; also: series mostly up to about 58 µM)
Method in brief: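 Intracellular calcium rise, read as fluorescence every second for 3 min, served as the agonist signal in dye-loaded HEK293 cells expressing TRHR; each compound ran at 15 concentrations in triplicate.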

[19] = molecular target: Thyrotropin receptor (Homo sapiens) (UniProt P16473); experiment: qHTS assay to identify small molecule antagonists of the thyroid stimulating hormone receptor (TSHR) signaling pathway (AID 1259385; calls by dose curve; also: nearly all actives have a fitted effect of over 20% in size)
Method in brief: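 Antagonist mode: compound-treated TSHR-expressing HEK293 cells were stimulated with 1.5 ng/mL TSH (final) in presence of Ro20-1724 for 30 min at RT. HTRF cAMP detection after 1 h; each compound tested at 15 concentrations, triplicate.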

Measured: Potency

Chain of Thyrotropin-releasing hormone receptor (Homo sapiens) (P34981 whole entry, looked up): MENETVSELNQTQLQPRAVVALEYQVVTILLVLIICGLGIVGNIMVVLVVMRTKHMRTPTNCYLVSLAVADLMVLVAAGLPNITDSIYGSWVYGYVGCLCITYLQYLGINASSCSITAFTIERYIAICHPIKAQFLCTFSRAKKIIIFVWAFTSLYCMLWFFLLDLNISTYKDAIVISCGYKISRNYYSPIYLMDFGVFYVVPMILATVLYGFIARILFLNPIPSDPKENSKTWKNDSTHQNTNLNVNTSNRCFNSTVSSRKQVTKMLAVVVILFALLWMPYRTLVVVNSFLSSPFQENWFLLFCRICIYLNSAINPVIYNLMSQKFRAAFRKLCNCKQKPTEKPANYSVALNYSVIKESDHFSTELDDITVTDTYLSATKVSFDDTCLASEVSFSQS
Chain of Progesterone receptor (Homo sapiens) (P06401 whole entry, looked up): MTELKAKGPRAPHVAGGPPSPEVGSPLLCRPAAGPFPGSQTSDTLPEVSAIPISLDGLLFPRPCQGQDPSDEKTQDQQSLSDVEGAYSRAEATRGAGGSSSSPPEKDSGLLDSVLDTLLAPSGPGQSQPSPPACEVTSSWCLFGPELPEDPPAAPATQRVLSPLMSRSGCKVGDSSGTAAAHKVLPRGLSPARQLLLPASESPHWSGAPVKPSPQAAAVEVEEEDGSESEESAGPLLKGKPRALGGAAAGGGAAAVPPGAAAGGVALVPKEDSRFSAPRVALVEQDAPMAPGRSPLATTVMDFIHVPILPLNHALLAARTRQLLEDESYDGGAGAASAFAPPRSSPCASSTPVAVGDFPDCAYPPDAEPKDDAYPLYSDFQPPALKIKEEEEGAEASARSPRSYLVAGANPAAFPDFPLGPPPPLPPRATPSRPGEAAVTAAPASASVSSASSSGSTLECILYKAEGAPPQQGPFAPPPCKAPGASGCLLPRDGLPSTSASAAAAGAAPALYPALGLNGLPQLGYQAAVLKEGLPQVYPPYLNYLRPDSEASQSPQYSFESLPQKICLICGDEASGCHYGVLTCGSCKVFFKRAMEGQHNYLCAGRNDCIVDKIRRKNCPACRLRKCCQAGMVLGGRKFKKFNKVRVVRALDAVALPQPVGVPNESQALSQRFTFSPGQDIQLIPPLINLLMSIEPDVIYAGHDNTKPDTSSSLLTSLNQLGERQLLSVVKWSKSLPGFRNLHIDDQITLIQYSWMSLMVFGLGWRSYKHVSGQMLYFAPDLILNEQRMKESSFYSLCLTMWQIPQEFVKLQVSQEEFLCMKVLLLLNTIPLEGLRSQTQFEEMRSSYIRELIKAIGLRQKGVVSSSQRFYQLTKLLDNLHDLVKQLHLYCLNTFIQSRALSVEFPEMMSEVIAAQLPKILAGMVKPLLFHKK
Chain of Thyrotropin receptor (Homo sapiens) (P16473 whole entry, looked up): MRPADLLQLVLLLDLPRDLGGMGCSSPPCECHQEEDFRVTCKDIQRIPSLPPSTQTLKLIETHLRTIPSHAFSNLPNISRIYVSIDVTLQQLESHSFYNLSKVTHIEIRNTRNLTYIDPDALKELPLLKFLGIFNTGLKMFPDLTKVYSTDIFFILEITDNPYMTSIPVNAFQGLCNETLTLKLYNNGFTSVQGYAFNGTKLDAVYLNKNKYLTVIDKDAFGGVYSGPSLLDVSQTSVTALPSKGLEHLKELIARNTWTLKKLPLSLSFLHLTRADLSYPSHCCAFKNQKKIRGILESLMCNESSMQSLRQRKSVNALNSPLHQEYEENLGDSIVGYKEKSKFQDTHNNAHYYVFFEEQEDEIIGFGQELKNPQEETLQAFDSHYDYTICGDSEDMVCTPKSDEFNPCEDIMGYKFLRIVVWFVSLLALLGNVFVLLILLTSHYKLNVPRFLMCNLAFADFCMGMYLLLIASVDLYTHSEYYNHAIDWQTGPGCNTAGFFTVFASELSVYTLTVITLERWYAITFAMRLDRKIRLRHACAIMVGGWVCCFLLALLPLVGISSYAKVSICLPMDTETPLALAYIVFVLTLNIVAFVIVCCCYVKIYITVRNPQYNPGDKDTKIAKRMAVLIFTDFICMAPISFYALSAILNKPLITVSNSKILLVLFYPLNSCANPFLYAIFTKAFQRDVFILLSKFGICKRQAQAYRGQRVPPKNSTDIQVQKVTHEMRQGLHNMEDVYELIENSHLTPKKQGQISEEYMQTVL
Chain of Estrogen receptor (Homo sapiens) (P03372 whole entry, looked up): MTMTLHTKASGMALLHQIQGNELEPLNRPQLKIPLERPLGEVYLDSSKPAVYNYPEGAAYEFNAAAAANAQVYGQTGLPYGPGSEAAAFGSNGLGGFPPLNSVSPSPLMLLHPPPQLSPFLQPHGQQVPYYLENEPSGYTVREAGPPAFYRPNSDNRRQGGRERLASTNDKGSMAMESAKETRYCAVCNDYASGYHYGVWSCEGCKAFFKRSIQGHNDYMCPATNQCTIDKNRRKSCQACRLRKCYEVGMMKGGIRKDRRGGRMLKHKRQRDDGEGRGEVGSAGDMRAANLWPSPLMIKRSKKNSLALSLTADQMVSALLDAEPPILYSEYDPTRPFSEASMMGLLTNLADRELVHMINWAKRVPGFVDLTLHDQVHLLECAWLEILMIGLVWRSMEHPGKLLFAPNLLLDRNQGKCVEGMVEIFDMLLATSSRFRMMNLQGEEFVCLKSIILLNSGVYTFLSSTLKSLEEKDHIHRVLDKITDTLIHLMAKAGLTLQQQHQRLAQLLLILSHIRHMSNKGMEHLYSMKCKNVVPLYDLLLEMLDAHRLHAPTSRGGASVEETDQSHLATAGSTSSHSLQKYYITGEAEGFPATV

CC(C)c1ccc(S(=O)(=O)O)cc1
not listed: [16] | [17] | [18] | [19]
inactive: all other assays above

CC(C)(N)CO
not listed: [19]
inactive: all other assays above

Cc1cccc(O)c1
not listed: [4] | [17] | [18] | [19]
inactive: all other assays above

OCC(CO)(CBr)CBr
not listed: [3]
inactive: all other assays above

CC(=O)CC(=O)Nc1ccccc1C
not listed: [11] | [13] | [19]
inactive: all other assays above

c1c[nH]cn1
not listed: [4] | [19]
inactive: all other assays above

Cc1cccnc1
not listed: [3]
inactive: all other assays above

COc1ccc(NC(C)=O)cc1N
not listed: [16] | [19]
inactive: all other assays above

OCc1cccnc1
not listed: [4] | [11] | [16] | [19]
inactive: all other assays above

CCCCCOC(C)=O
not listed: [7] | [16] | [19]
inactive: all other assays above

O=C(O)c1cc(C(=O)O)cc(S(=O)(=O)O)c1
not listed: [3] | [13] | [17] | [18]
inactive: all other assays above

O=C(OCCOCCOC(=O)c1ccccc1)c1ccccc1
not listed: [13] | [19]
inactive: all other assays above

CCCCCCCC(=O)OC
not listed: [11] | [13] | [16]
inactive: all other assays above

CCCCCCOCCO
not listed: [4] | [11] | [13] | [16] | [17] | [18] | [19]
inactive: all other assays above

Cc1occc(=O)c1O
not listed: [3]
inactive: all other assays above
